# Assay results taken from paper PMC4336329 (PLoS ONE, 2015).
# Screen size: about 310,000 compounds; about 2,200 (0.71%) showed an effect of 50% or more. The effect is printed as a negative number. The full list was thinned out, with strong results kept by preference.
# Molecular target: human ether-à-go-go-related gene (hERG) potassium channel (human, UniProt Q12809)
# Assay: primary screen, population patch clamp on CHO cells stably expressing hERG; higher = less effect of the substance
# human ether-à-go-go-related gene (hERG) potassium channel, sequence (Q12809 whole entry, looked up): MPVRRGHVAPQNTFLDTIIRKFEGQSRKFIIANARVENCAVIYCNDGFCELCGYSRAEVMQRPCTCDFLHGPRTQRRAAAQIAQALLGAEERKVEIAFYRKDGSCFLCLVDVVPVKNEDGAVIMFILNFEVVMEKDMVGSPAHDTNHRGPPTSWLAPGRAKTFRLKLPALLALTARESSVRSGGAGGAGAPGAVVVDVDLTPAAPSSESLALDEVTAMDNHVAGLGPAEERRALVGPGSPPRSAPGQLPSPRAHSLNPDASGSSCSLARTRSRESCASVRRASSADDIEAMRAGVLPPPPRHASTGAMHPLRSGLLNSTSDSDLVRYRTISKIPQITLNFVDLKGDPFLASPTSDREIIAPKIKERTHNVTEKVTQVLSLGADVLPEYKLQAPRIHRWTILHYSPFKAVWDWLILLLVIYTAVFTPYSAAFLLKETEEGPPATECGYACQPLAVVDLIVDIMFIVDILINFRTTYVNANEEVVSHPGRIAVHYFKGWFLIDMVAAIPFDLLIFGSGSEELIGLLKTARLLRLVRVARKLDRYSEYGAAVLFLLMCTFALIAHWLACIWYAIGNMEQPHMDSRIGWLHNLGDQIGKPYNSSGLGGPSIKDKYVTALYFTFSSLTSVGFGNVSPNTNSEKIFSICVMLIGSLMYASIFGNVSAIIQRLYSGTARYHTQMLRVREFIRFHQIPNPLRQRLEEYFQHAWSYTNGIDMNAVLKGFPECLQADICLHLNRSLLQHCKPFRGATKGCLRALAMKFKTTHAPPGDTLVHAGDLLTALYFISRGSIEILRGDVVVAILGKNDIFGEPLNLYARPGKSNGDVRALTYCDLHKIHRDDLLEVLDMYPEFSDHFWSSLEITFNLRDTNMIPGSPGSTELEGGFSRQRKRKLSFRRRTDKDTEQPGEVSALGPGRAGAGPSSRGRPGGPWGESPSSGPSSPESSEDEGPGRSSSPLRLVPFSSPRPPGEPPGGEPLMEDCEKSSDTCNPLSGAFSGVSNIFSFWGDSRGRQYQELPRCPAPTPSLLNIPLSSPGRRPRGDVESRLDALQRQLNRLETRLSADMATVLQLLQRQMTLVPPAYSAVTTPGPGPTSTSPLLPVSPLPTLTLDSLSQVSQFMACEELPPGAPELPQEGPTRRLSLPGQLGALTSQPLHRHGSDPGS
row,Structure (SMILES),"hERG current change (%, negative = inhibition) at 1uM"
1,CN(C)S(=O)(=O)N1CCN(c2ccnc3cc(Cl)ccc23)CC1,-65.6%
2,O=C(CN1CCOCC1)Nc1ccc([N+](=O)[O-])cc1Br,-11.7%
3,CC(=O)c1cccc(Nc2cc(C)nc3c(C)cccc23)c1.Cl,-16.9%
4,Cc1cccc(NC(=O)CN2CCN(C(=O)C3CCCO3)CC2)c1C (centres unmarked),5.32%
5,COc1cc(C(=O)Nc2cccc(-c3nc4cc(C)ccc4o3)c2)cc(OC)c1OC,10.6%
6,CCc1cc2c(N3CCCCC3)ncnc2s1.Cl,5.54%
7,CCCCN1C2CCCC1CC(NC(=O)c1cccc(Cl)c1)C2 (centres unmarked),-63%
8,COc1ccc(OCc2cc(C(=O)N(C)CC3CCCCO3)no2)c(Cl)c1 (centres unmarked),-1.77%
9,CCOC(=O)C1(CCc2ccccc2)CCN(C(=O)C2CCOCC2)CC1,-21.2%
10,Cc1ccc(C(=O)Oc2coc(CSc3nnc(NC(=O)c4cccs4)s3)cc2=O)cc1,13.4%
11,O=C(CCCc1ccccc1)c1ccccc1,19.4%
12,CCCN1CCN(CC(=O)Nc2nc3ccccc3s2)CC1,-17.9%
13,CC(=O)c1cc(CN2CCC(n3nccc3NC(=O)c3ccccc3Cl)CC2)cs1,-40.5%
14,O=S(=O)(c1ccc2nc(-c3ccccc3)[nH]c2c1)N1CCN(c2ccc(Cl)cc2)CC1,5.61%
15,COc1ccccc1C(=O)NNC(=O)C12CC3CC(CC(C3)C1)C2,12.4%
16,COc1ccc(NC(=O)c2ccc(S(=O)(=O)NCc3cccnc3)cc2)cc1,-13.3%
17,CCCCN(C(=O)Nc1ccc(Cl)cc1)C1CCN(C(C)=O)CC1,-19.1%
18,O=C(N/C(=C\c1cccc([N+](=O)[O-])c1)C(=O)N1CCOCC1)c1cccc(Br)c1,7.37%
19,Nc1c(C(=O)c2ccc(Cl)cc2)oc2ccccc12,18%
20,CC(C)(C)C(=O)Cn1c(NCCCl)nc2ccccc21.Cl,13.8%
21,Cc1cccn2c(=O)c3cc(C(=O)NC4CCCCC4)c(=N)n(Cc4ccccc4)c3nc12,-40.2%
22,CC(C)Cc1cc(CN2CCC(CO)(Cc3cccc(C(F)(F)F)c3)CC2)[nH]n1,-66%
23,CCOc1ccc(-n2c(SCC(=O)Nc3nccs3)nnc2-c2ccoc2C)cc1,-35.1%
24,COc1ccc(C(=O)NC2CC2)cc1OC1CCN(Cc2cc(C)cc(C)c2)CC1,-57.7%

row,Structure (SMILES),"hERG current change (%, negative = inhibition) at 1uM"
1,CCC(Oc1ccccc1)C(=O)N(C)CC(=O)N(CC(C)C)c1c(N)n(CC(C)C)c(=O)[nH]c1=O (centres unmarked),7.85%
2,CCN(Cc1ccc(NC(C)=O)cc1)CC1CCCN(CCc2cccc(F)c2)C1 (centres unmarked),9.42%
3,CCCN1C2CCCC1CC(NC(=O)c1ccc(F)cc1)C2 (centres unmarked),-29.7%
4,COc1ccc(CCn2c(SCCN3CCCCC3)nc3ccccc3c2=O)cc1OC,-8.22%
5,CCn1ccnc1CN1CCCC(CO)(Cc2cccc(OC)c2)C1 (centres unmarked),-1.48%
6,N/C(=N\N=C\c1ccc(O)cc1O)N[N+](=O)[O-],8.72%
7,CN(C)CCCn1c(N)c(C#N)c2nc(C#N)c(C#N)nc21,11.4%
8,CC(C)(C)OC(=O)N/N=C\c1ccc(OC(=O)c2ccco2)cc1,10.8%
9,CC(C)(C)NC(=O)c1c(F)c(F)c(F)c(F)c1F,4.34%
10,Cc1nc2scc(C)n2c(=O)c1S(=O)(=O)Nc1ccc(N2CCOCC2)cc1,5.65%
11,COc1ccc(C[C@@H]2CN3C(=NC[C@@H]3C)N2CCNC(=O)c2ccc(C)c(Br)c2)cc1,-64.9%
12,N#Cc1nc(COc2ccc(Cl)cc2)oc1N1CCCC1,-2.53%
13,Br.CCCCCN1C2=NCCN2c2ccccc21,-58.9%
14,CCOC(=O)C1(CCCc2ccccc2)CCN(Cc2cn(CC)nc2C)CC1,-59.8%
15,O=C(CN1CCC(C(=O)c2ccc(F)cc2)CC1)NCc1ccccc1F,2.84%
16,COc1ccc(OC)c(/C=N/N(C)c2ccccc2)c1,12.4%
17,Cc1cc(N2CCN(Cc3nc(-c4ccc(Cl)cc4)oc3C)CC2)cc(C)n1,-57.8%
18,CCOC(=O)C1(Cc2cccc(OC)c2)CCN(Cc2cnc(N)nc2)CC1,5.79%
19,COc1cc(C(=O)N2CCN(CCCc3ccccc3)CC2)cc(OC)c1OC,3.21%
20,Cl.O=C(CN1CCN(C2CCCCC2)CC1)Nc1ccccc1-c1ccccc1,-70%
21,CCN(CC)S(=O)(=O)c1cc(NC(=O)C(C)N2CCc3ccccc32)ccc1C (centres unmarked),9.99%
22,Cc1cc2oc(=O)cc(CN3CCC(C)CC3)c2cc1C,12.8%
23,COc1ccc(C(=O)CN(C(=O)c2ccc(Cl)cc2)N2C(=O)C3CCCCC3C2=O)cc1 (centres unmarked),10.8%
